Results reported in PubChem BioAssay (NCI).
The panel holds about 83,000 compounds, 20% with a hit somewhere; the sample as a whole holds those more often.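 The endpoint reported here, percent growth, reads 100 for growth as untreated, 0 for no net growth and -100 for all cells dead.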 Values without a mark were called inactive. Activity calls are given as the source filed them. The calls were made as follows: active = growth percent below 10; inactive = the rest.

Experiments:
Assay in all cases: NCI-60 one-dose screen, 48 h (100 = growth as untreated, 0 = no growth, -100 = all killed)
Details in all cases: 10 µM unless noted
[1] = system: SK-MEL-2 melanoma
[2] = system: EKVX NSCLC
[3] = system: SN12C renal
[4] = system: UO-31 renal
[5] = system: TK-10 renal
[6] = system: ACHN renal
[7] = system: CAKI-1 renal
[8] = system: A498 renal
[9] = system: CCRF-CEM leukemia
[10] = system: MOLT-4 leukemia

| Structure (SMILES) | growth [1] | growth [2] | growth [3] | growth [4] | growth [5] | growth [6] | growth [7] | growth [8] | growth [9] | growth [10] |
| --- | --- | --- | --- | --- | --- | --- | --- | --- | --- | --- |
| CC/C=C\C/C=C\C[C@H](O)C/C=C1/C(=O)C=C[C@H]1C/C=C\CCC(=O)OC | 65.6% [8.25 µM] | 39% [8.25 µM] | 1.16% [8.25 µM] (active) | 48.1% [8.25 µM] | 58.7% [8.25 µM] | 26.9% [8.25 µM] | 55.3% [8.25 µM] | 107% [8.25 µM] | -1.3% [8.25 µM] (active) | 32.7% [8.25 µM] |
| NC(=O)NNC(=O)c1ccccc1 | 128% | 96.3% | 114% | 89.8% | 103% | 109% | 92.5% | 124% | 105% | 102% |
| C=C1C(=O)O[C@H]2[C@H]1CC/C(COC(=O)NCCc1cccc(OC)c1)=C\CC[C@@]1(C)O[C@@H]21 | 68.5% | 68.3% | 42.6% | 32% | 24.9% | -9.71% (active) | 8.84% (active) | 82.4% | 4.38% (active) | 11.5% |
| COc1cc(-n2nc(C(=O)Nc3ccc(C(=O)O)cc3)nc2-c2ccccc2)cc(OC)c1OC | 106% | 53% | 82.1% | 58.6% | 79.1% | 36.1% | 52.2% | 62.9% | 89% | 95.8% |
| CCCCn1c(=O)c(C2CNC(=O)c3ccccc3N2)cc2ccccc21 (stereo not given) | 106% | 103% | 85.7% | 93.1% | 109% | 98.2% | 85.8% | 88.7% | 110% | 46.4% |
| COc1cc(-c2csc(NC(=O)Nc3ccc(Cl)cc3Cl)n2)cc(OC)c1OC | 62.7% | 46.6% | 59.5% | 34.6% | 54.6% | 30.3% | 37.8% | 34.8% | 33.3% | 33.4% |
| COc1ccc(/C(=N/O)c2cc(OC)c(OC)c(OC)c2)c(OC)c1N | 36.5% | 47.4% | 52.8% | 49.3% | 35.3% | 43.3% | 23.9% | -4.33% (active) | 22.3% | 27.8% |
| Cc1nc2scc(-c3ccccc3)n2c(=O)c1CCO | 124% | 92.3% | 98.8% | 72.5% | 99.9% | 98.9% | 80.5% | 86.8% | 103% | 106% |
| COC(=O)CC/C(C)=N\Nc1ccc([N+](=O)[O-])cc1 | 57.3% | 59.2% | 81.9% | 35.5% | 63.3% | 36.2% | 41.4% | 77.3% | 35% | 34% |
| O=C1Nc2cc(Cl)ccc2/C1=C/c1ccc(N2CCOCC2)s1 | 91.4% | 105% | 104% | 85.9% | -3.94% (active) | 114% | 100% | 87.1% | 99.8% | 92.8% |
| CC(=O)N1Cc2ccccc2C(C)Cc2cc(Cl)ccc21 (stereo not given) | 105% | 94.5% | 104% | 97.8% | 98.4% | 109% | 90% | 75.7% | 110% | 97% |
| COc1ccc(/C(=N\O)c2cc(OC)c(OC)c(OC)c2)c(OC)c1N | 35.1% | 47.3% | 44.4% | 50.3% | 9.72% (active) | 40.5% | 28.1% | -19.3% (active) | 12.6% | 24.1% |
| CCSc1nnc(Nc2ccc(C(C)C)cc2)s1 | 41.3% | 80.5% | 76.7% | 39.5% | 96.1% | 91.1% | 83.7% | 111% | 70.6% | 66.3% |
| COc1ncc(-c2ccc3ncnc(Nc4cccc(Cl)c4)c3c2)cc1NS(=O)(=O)C1CC1 | 36.5% | 12.3% | 31.2% | 22.5% | 1.03% (active) | 23.9% | 27.8% | 15.7% | 33.2% | -0.986% (active) |
| CC(=O)c1cc(C(=O)c2ccc3c(c2)Sc2ccccc2N3)c2cc(C)ccn12 | 35.8% | 31.1% | 23.1% | 28.4% | -25.7% (active) | 22.9% | 19% | -16.4% (active) | 11.1% | 13.1% |
| NC(=O)c1c(NC(=O)c2ccc3c(c2)OCO3)sc2c1CCC(=O)C2 | -57.8% (active) | 5.58% (active) | 8.18% (active) | -93.4% (active) | -20.2% (active) | -57.7% (active) | -80% (active) | -3.77% (active) | -33.3% (active) | -20.8% (active) |
| O=C(C[N+](=O)[O-])c1ccc(Cl)cc1 | 119% | 107% | 107% | 90.3% | 109% | 111% | 95.2% | 108% | 104% | 106% |
| CCCCOc1nc2c(C)cccc2cc1C1CNC(=O)c2ccccc2N1 (stereo not given) | 62.8% | 61.9% | 70.9% | 67.8% | 98.7% | 66.3% | 52.1% | 55.3% | 34.3% | 39% |
| O=C(/C=C/CN1CCOCC1)Nc1cc2c(Nc3cccc(Cl)c3F)ncnc2cc1OCCOC(F)F | 95.9% | 29.5% | 61.8% | 36.8% | 57.3% | 22.2% | 24.9% | 7.02% (active) | 102% | 77.3% |
| Nc1nn2cc(-c3ccc(Cl)s3)nc2c2ccccc12 | 49.9% | 86.7% | 91.9% | 67.1% | 113% | 79.6% | 74.6% | 59.5% | 76.8% | 44.4% |
| CC(Br)C(Br)c1cc2c(cc1Br)OCO2 (stereo not given) | 91.4% | 93.8% | 110% | 90.7% | 96.6% | 93.2% | 84% | 99.3% | 99.6% | 94.7% |
| COc1ccc(OC)c(NC(=O)c2cc(S(=O)(=O)N3CCc4ccccc43)ccc2OC)c1 | 36.4% | 94.9% | 95% | 42.2% | 91.9% | 93.3% | 107% | 69.8% | 107% | 106% |
| O=S(=O)(NCCCNc1nccc(-c2c(-c3ccc(F)c(O)c3)nc3sccn23)n1)c1ccc(Cl)cc1 | 27.7% | 101% | 77.4% | 67.8% | 135% | 65.9% | 54.7% | 109% | 35.2% | 46.1% |
| N#Cc1c(NC(=O)c2ccc([N+](=O)[O-])o2)[n+]([O-])c2cc(F)c(F)cc2[n+]1[O-] | 34.6% | 149% | 108% | 40.8% | 179% | 109% | 113% | 151% | 100% | 120% |
| NC(C(=O)O)C(O)c1ccc(OCc2ccccc2)c(OCc2ccccc2)c1 (stereo not given) | 104% | 104% | 107% | 92.1% | 104% | 101% | 93.3% | 85.3% | 94.6% | 98.9% |
| CCC(=O)Oc1ccc2c(c1)CC[C@@H]1[C@@H]2CC[C@]2(C)C[C@H](OC(=O)CC)C[C@@H]12 | 75.1% | 62.7% | 70.4% | 71.7% | 105% | 73% | 64.8% | 7.94% (active) | 74.6% | 51.1% |
| Cc1cc(C(=O)O)c(N)c(C)n1 | 119% | 95.4% | 106% | 83.4% | 101% | 109% | 92.3% | 101% | 107% | 101% |
